Consider ten molecules from PubChem BioAssay (Tox21).

Test [1] has as its target Luciferin 4-monooxygenase (Photinus pyralis) (UniProt P08659). Description: qHTS assay to identify small molecule inhibitors of firefly luciferase (AID 1224835). Further: nearly all actives have a fitted effect of over 25% in size. Further: potency means the concentration at half of the fitted maximal effect. The method, boiled down:
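Inhibition of purified Photinus luciferase is measured by luminescence. Substrate levels (D-luciferin, ATP) sit at their KM values. Each compound is tested in a concentration series.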

Test [2] in a line: qHTS assay to identify small molecule agonists of the constitutive androstane receptor (CAR) signaling pathway - cell viability counter screen (AID 1224836). Further: nearly all actives have a fitted effect of over 45% in size. The method, boiled down:
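Double-stable HepG2 hepatoma cells (hCAR plus CYP2B6-2.2kb) are treated for 23 h at 37 C with test compounds in 15-point concentration series. PK11195 at 0.75 uM final is co-added. Cell viability is quantified by CellTiter-Fluor.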
A general note: qHTS replaces the single test concentration by a dilution series.

Test [3] in a line: qHTS assay to identify small molecule antagonists of the constitutive androstane receptor (CAR) signaling pathway - cell viability counter screen (AID 1224837). Further: nearly all actives have a fitted effect of over 45% in size. The method in brief: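 Cells are seeded, rested 4 hr at 37 C/5% CO2, dosed with compound (15-point series) and 50 nM CITCO, incubated a further 23 hr, and then CellTiter-Fluor reagent is added before fluorescence is read. The line is HepG2 with stable hCAR and CYP2B6-2.2kb.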

Test [4] has as its target Nuclear receptor subfamily 1 group I member 3 (Homo sapiens) (UniProt Q14994). Description: qHTS assay to identify small molecule antagonists of the constitutive androstane receptor (CAR) signaling pathway (AID 1224838).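 Further: HepG2 cells stably expressing hCAR with CYP2B6 luciferase reporter stimulated by CITCO; nearly all actives have a fitted effect of over 40% in size.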 The method in brief: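 Luminescence from a CYP2B6-2.2kb promoter reporter in hCAR-expressing HepG2 cells reflects CAR signaling. Cells received compounds at 15 concentrations and 50 nM CITCO (final), then incubated 24 h at 37 C/5% CO2.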

For test [5] the target is unchanged. Description: qHTS assay to identify small molecule agonists of the constitutive androstane receptor (CAR) signaling pathway (AID 1224839). Further: nearly all actives have a fitted effect of over 15% in size. Further: potency means the concentration at half of the fitted maximal effect.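 On activation: HepG2 cells stably carrying human CAR and a CYP2B6 luciferase reporter.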 The method in brief: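 Readout: firefly luciferase luminescence via ONE-Glo. System: HepG2 double-stable for hCAR and CYP2B6-2.2kb. Conditions: 15-point compound titration, PK11195 at 0.75 uM final, 24 h incubation.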
Test [6] is described as follows: qHTS assay to identify small molecule antagonists of the estrogen related receptor signaling pathway with the pleiotropic PPARgamma coactivator (PGC) from Tox21 10K library - cell viability counter screen (AID 1224840; active means well fitted cell-killing curve with a large enough effect in the repeat runs, not every such curve was filed as active; further: nearly all actives have a fitted effect of over 40% in size). The method in brief: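 Cell viability is measured by CellTiter-Fluor fluorescence in PGC/ERR cells that receive compounds after a 6-hour attachment period and are then incubated 17.5 hours at 37 C.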

A short description of test [7]: qHTS assay to identify small molecule antagonists of the estrogen related receptor signaling pathway with the pleiotropic PPARgamma coactivator (PGC) from Tox21 10K library (AID 1224841; call rule not given here; further: actives are mostly falling curves and most rising ones were filed inactive; nearly all actives have a fitted effect of over 50% in size; further: potency means the concentration at half of the fitted maximal effect). The method in brief:
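Cells stably carrying the PGC/ERR reporter, seeded at 2,000 per well, received pin-transferred compounds 6 h post-plating. Exposure lasted 18 h at 37 C. Signal: One-Glo luminescence.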

Test [8] is described as follows: qHTS assay to identify small molecule agonists of the estrogen related receptor signaling pathway with the pleiotropic PPARgamma coactivator (PGC) from Tox21 10K library (AID 1224842). Further: nearly all actives have a fitted effect of over 15% in size. The method in brief:
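Luminescence from One-Glo (30 min, room temperature) measured after PGC/ERR cells had 18 h at 37 C with pinned compound (23 nL in DMSO). Cells had been seeded at 2,000 per well and pre-incubated 6 h.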

A short description of test [9]: qHTS assay to identify small molecule agonists of the hypoxia (HIF-1) signaling pathway - cell viability counter screen (AID 1224844; calls by dose curve; further: nearly all actives have a fitted effect of over 50% in size). The method, boiled down:
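Viability counter screen: HRE-bla ME-180 cells plated 5 hrs before compound addition, treated 17 hrs at 37C and 5% CO2, then CellTiter-Glo added after the FRET reporter read; luminescence after 30 min.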

Test [10] can be described thus: qHTS assay to identify small molecule agonists of the hypoxia (HIF-1) signaling pathway (AID 1224846; active means well fitted activation curve with a large enough effect in the signal ratio in the repeat runs, not every such curve was filed as active; the % refers to the signal ratio). The method in brief: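 Agonist mode reporter screen. ME-180 cells stably expressing bla under HRE control received test compounds in DMSO for 17 hrs (37C, 5% CO2), and beta-lactamase activity was then detected with the CCF4-AM FRET substrate.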
Test [11] in a line: qHTS assay to identify small molecule agonists of H2AX - cell viability counter screen (AID 1224847; calls by dose curve;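 further: wild-type CHO-K1 cells; top concentration of the series differs between compounds; nearly all actives have a fitted effect of over 30% in size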). The method in brief: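 For this counter screen, overnight-attached CHO-K1 cells received test compounds (15 concentrations, 0.76% DMSO final); 3 hr later at 37C, CellTiter-Glo reagent was added and luminescence recorded after 30 min at room temperature.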
Test [12] can be described thus: qHTS assay to identify small molecule agonists of the estrogen related receptor (ERR) signaling pathway from Tox21 library (AID 1224849; calls by dose curve; further: nearly all actives have a fitted effect of over 15% in size). As to conditions: ERR reporter cell line, ONE-Glo luciferase, 18 h; at 92.4 µM (top of the series) unless noted. The method, boiled down: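 Quantitative HTS in agonist format: NTP ERR cell line, compounds transferred in DMSO after 6 h plating, 18 h incubation at 37 C, ONE-Glo luminescence endpoint.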

Test [13] is described as follows: qHTS RealTime-Glo MT Cell Viability Assay in HepG2 cells - 24 hour (AID 1224867). Further: nearly all actives have a fitted effect of over 50% in size. The method, boiled down: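 Real-time, nonlytic viability: 600 HepG2 cells/well mixed with NanoLuc enzyme plus prosubstrate; 5 h settle, compound (DMSO) added by pintool; luminescence monitored over 40 h at 37 C.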
The nature of test [14]: qHTS RealTime-Glo MT Cell Viability Assay in HEK293 cells - 32 hour (AID 1224868). Further: nearly all actives have a fitted effect of over 50% in size. Further: potency means the concentration at half of the fitted maximal effect. The method in brief:
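Cells + reagent dispensed (600 cells/well, HEK293) → 5 h at 37 C/5% CO2 → 23 nL compound in DMSO pinned → 40 h at 37 C → luminescence read at 0, 8, 16, 24, 32, 40 h.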

Test [15] can be described thus: A CellTox Green Cytotoxicity Assay to monitor cytotoxicity in HEK293 cells - 0 hour (AID 1224869). Further: nearly all actives have a fitted effect of over 50% in size. The method, boiled down:
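Dead-cell fluorescence measured kinetically: asymmetric cyanine dye, HEK293, 600 cells/well, 5 h settle, 23 nL cpd/DMSO, 37 C, reads 0–40 h every 8 h.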

Test [16] is described as follows: qHTS RealTime-Glo MT Cell Viability Assay in HepG2 cells - 40 hour (AID 1224870). Further: nearly all actives have a fitted effect of over 50% in size. The method in brief: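 Real-time viability: cells seeded at 600 per well together with NanoLuc and cell-permeant prosubstrate, compounds added after 5 h incubation. Luminescence tracked at 0, 8, 16, 24, 32 and 40 h of exposure.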
Test [17] concerns the target Thyrotropin receptor (Homo sapiens) (UniProt P16473). The test is described as follows: qHTS assay to identify small molecule agonists of the thyroid stimulating hormone receptor (TSHR) signaling pathway (AID 1224843; calls by dose curve; further: nearly all actives have a fitted effect of over 45% in size). The method in brief:
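A cell-based cAMP HTRF format was run in TSHR-transfected HEK293 cells, 800 per well. Treatment: 30 min, room temperature. Detection: 1 h with labelled cAMP and anti-cAMP cryptate. Concentration-response over 15 points, three replicates.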

Test [18] in a line: qHTS assay to identify small molecule agonists of H2AX (AID 1224845; active means well fitted activation curve with a large enough effect in the signal ratio in the repeat runs, not every such curve was filed as active; the % refers to the signal ratio). The method in brief: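 Phospho-H2AX Ser139 measured by HTRF (ex 320 nm; em 665 and 620 nm) after 24 hr antibody incubation. Compounds, 15 concentrations, 0.76% DMSO, were applied to CHO-K1 cells for 3hr at 37C before lysis.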
Test [19] is described as follows: qHTS assay to identify small molecule antagonists of the estrogen related receptor (ERR) signaling pathway from Tox21 library (AID 1224848). Further: nearly all actives have a fitted effect of over 50% in size. Further: potency means the concentration at half of the fitted maximal effect. The method in brief:
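ERR cell line, 2,000 cells/well. 6 h settle, then compound (DMSO) added; 18 h at 37 C; ONE-Glo luminescence after 30 min RT.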

Values without a mark were called inactive. Results filed as inconclusive are left out. Activity calls are given as the source filed them. Unless noted, the call rests on the fitted dose curve; in most records, active means well fitted curve in the direction sought with a large enough effect in the repeat runs; inconclusive means weak or mixed curves; inactive means no such curve, though single readings can be large; an effect the other way counts as inactive or inconclusive.
On the % scale 0 is the no-effect control and ±100 the full control effect.

Chain of Luciferin 4-monooxygenase (Photinus pyralis) (P08659 whole entry, looked up): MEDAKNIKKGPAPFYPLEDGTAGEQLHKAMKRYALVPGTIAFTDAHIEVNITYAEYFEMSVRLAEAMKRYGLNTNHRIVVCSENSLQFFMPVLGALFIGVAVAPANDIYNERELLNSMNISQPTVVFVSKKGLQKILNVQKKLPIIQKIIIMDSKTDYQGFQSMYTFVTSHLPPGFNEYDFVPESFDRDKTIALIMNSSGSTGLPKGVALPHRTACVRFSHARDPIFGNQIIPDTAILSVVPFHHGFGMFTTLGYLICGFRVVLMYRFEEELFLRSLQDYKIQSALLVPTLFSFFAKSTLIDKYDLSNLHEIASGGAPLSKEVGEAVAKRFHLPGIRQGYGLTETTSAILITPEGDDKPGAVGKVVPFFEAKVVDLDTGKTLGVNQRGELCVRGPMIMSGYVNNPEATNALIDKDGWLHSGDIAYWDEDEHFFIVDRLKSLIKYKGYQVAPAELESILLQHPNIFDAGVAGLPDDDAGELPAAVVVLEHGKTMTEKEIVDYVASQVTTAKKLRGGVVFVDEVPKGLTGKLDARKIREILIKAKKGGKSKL
Chain of Nuclear receptor subfamily 1 group I member 3 (Homo sapiens) (Q14994 whole entry, looked up): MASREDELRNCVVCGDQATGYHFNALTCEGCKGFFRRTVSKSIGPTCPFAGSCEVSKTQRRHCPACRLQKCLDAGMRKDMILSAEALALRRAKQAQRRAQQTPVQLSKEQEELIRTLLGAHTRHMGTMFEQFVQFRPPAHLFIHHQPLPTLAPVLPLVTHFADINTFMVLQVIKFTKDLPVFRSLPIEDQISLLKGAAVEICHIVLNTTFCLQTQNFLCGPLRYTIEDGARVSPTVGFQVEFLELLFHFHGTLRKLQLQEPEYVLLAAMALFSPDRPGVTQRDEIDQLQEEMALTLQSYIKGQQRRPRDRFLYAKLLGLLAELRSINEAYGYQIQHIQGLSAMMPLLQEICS
Chain of Thyrotropin receptor (Homo sapiens) (P16473 whole entry, looked up): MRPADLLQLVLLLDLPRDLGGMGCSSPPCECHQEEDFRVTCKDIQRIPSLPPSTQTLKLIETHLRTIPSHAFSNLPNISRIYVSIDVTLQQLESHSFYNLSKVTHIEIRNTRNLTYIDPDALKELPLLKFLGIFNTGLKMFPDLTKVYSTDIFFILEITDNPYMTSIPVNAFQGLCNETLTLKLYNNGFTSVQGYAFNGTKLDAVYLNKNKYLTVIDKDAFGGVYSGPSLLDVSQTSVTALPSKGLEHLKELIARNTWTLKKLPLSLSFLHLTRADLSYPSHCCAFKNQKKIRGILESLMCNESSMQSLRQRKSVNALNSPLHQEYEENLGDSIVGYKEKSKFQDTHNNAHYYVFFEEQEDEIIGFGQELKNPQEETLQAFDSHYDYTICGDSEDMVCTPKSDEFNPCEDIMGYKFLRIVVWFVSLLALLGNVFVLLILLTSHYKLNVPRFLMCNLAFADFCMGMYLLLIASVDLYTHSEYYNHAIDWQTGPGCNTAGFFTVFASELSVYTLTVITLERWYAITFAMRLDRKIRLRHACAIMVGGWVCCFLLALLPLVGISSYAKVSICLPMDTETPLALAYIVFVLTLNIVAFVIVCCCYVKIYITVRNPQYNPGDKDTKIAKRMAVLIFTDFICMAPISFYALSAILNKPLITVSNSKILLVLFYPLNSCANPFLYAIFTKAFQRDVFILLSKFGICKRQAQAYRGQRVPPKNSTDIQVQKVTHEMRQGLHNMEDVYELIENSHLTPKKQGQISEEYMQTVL

Regarding `CC(C)Nc1cccnc1N1CCN(C(=O)c2cc3cc(NS(C)(=O)=O)ccc3[nH]2)CC1`, the Potency result in test [1], in [2], in [3], in [4], in test [5] and in [6] was “inactive” throughout. Moreover, the Potency entry in test [7], in [8], in test [9], in test [11], in [13] and in test [14] was “inactive” in each case. Further, in test [15], the Potency entry is “inactive”. Further, the molecule was called inactive in test [10]. Moreover, in test [12], the activity change, positive = activation is -20.7% [at 42.5 µM].
As to `Nc1nc2ccc([N+](=O)[O-])cc2s1`, the Potency result in test [4], in test [11], in [13], in test [15] and in test [16] was “inactive” each time.
For the molecule `COc1cc(N)c(Cl)cc1C(=O)NC1CCN(CCCOc2ccc(F)cc2)CC1OC` (configuration not stated), the Potency result in test [1], in test [2], in test [3], in test [8], in test [17] and in [9] was “inactive” throughout. Moreover, the Potency entry in [18], in [13], in [15] and in [16] was “inactive” in each case. For the same molecule, the Potency in test [19] was 11.9 µM (active); in [14] it was 3.01 µM (active). For the same molecule, the activity change, positive = activation in test [12] is -39.2% [at 42.5 µM].
With `COc1ccccc1NC(=O)c1cc2ccccc2cc1O`, the Potency in test [1] is 17.8 µM (active); in test [5], 17.2 µM (active); in test [7] it was 15.4 µM (active); in test [19], 19.3 µM (active); in test [14] it was 34.7 µM (active). Moreover, the Potency result in [2], in [3], in test [4], in test [6], in test [8] and in [17] was “inactive” throughout. Besides, the Potency result in test [18] and in test [15] was “inactive” throughout. Also, in [12], the activity change, positive = activation was -49.7%.
As to `O=C(CCc1ccc(O)cc1)c1c(O)cc(O)cc1O`, the Potency in test [1] is 72.6 µM (active); in test [14] it was 39.8 µM (active). The Potency result in test [2], in test [3], in test [7], in test [8], in test [17] and in test [9] was “inactive” each time. The Potency entry in test [13], in test [15] and in test [16] was “inactive” throughout. Also, in test [12], the activity change, positive = activation was -22.5%.
`O=C1Cc2ccccc2N1c1c(Cl)cccc1Cl`: the Potency entry in test [1], in test [2], in [4], in test [6], in [7] and in test [8] was “inactive” in each case. Besides, the Potency result in [18], in test [13], in test [15] and in test [16] was “inactive” throughout. In addition, the Potency was 30.6 µM (active) in [5], 48.6 µM (active) in test [19] and 24.5 µM (active) in test [14]. Further, the molecule was classed as inactive in [10]. Also, in test [12], the activity change, positive = activation is -43.8%.
Turning to `COC(=O)[C@H]1[C@H]2C[C@@H]3c4[nH]c5cc(OC)ccc5c4CCN3C[C@H]2C[C@@H](OC(=O)/C=C/c2ccc(O)c(OC)c2)[C@@H]1OC`, the Potency result in [1], in [2], in [3], in test [4], in [5] and in test [6] was “inactive” each time. For the same molecule, the Potency entry in test [8], in test [9], in test [18], in test [11] and in [13] was “inactive” each time. In test [10], the outcome was inactive. Besides, the Potency in [19] was 10.6 µM (active). Also, in [12], the activity change, positive = activation is -35.3% [at 42.5 µM].
As for `COc1cc(C(=O)NCCCCCC(=O)O)cc(OC)c1OC`, the Potency entry in [1], in [2], in [3], in test [4], in [5] and in test [6] was “inactive” throughout. The Potency entry in test [7], in test [8], in test [9], in test [18], in test [11] and in [19] was “inactive” in each case. In addition, the Potency result in test [13], in test [14], in [15] and in test [16] was “inactive” throughout. Moreover, the result in test [10] was inactive. The activity change, positive = activation in test [12] was 1.72% [at 42.5 µM].
For the molecule `COc1ccccc1N1CCN(CCCCNC(=O)c2ccc(-c3ccc(C(C)=O)cc3)cc2)CC1`, the Potency entry in [1], in test [2], in test [6], in test [9], in test [18] and in test [11] was “inactive” throughout. Further, the Potency result in [13], in test [15] and in [16] was “inactive” throughout. In addition, in [10], the outcome was inactive. Moreover, the Potency in test [14] was 1.51 µM (active).
With `CC(C)(O)c1ccc(CNC(=O)c2cccnc2Oc2ccc3nonc3c2)cc1`, the Potency entry in [1], in [2], in test [3], in [4], in [8] and in test [9] was “inactive” throughout. The Potency result in [18], in [11], in test [13], in [15] and in test [16] was “inactive” throughout. In addition, the Potency in test [5] was 24.3 µM (active); in test [19] it was 54.5 µM (active). In addition, the molecule was called inactive in [10]. Further, in [12], the activity change, positive = activation is -39.3%.
